Data taken from paper PMC5540273 (PLoS ONE, 2017).

Legend:
Conditions in all cases: concentration: 1 μM,replicates: in singlicate; n = 1
DCAMKL2 = system: T1, DCAMKL2
T1 construct: gene DCLK2

DCAMKL3 = system: T2, DCAMKL3
T2 construct: gene DCLK3

DDR1 = system: DDR1
DDR2 = system: DDR2
DLK = system: T3, DLK
T3 construct: gene MAP3K12

DMPK2 = system: T4, DMPK2
T4 construct: gene CDC42BPG

DMPK = system: DMPK
DRAK1 = system: T5, DRAK1
T5 construct: gene STK17A

DRAK2 = system: T6, DRAK2
T6 construct: gene STK17B

DYRK1A = system: DYRK1A
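Note: KINOMEscan kinase panel screen.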

Structure (SMILES) | %Inh (DCAMKL2) [%] | %Inh (DCAMKL3) [%] | %Inh (DDR1) [%] | %Inh (DDR2) [%] | %Inh (DLK) [%] | %Inh (DMPK2) [%] | %Inh (DMPK) [%] | %Inh (DRAK1) [%] | %Inh (DRAK2) [%] | %Inh (DYRK1A) [%]
Cc1occc1-c1nc(N)c(OC[C@@H](N)Cc2c[nH]c3ccccc23)cc1-c1cc2c(C)n[nH]c2cn1 [GSK1660450] | 19 | 56 | 10 | 0 | 13 | 86 | 99.1 | 0 | 0 | 100
NC(=O)c1cc(-c2ccccc2)cc2c(C3CCNCC3)c[nH]c12 [GSK301362] | 2 | 53 |  | 0 | 23 | 8 | 30 | 0 | 0 | 28
C=CC(=O)Nc1cc2c(Nc3ccc(F)c(Cl)c3)ncnc2cc1OCCCN1CCOCC1 [GW781483] | 1 | 10 | 71 | 44 | 0 | 6 | 20 | 2 | 5 | 11
CN(C)CC(O)COc1ccc(Nc2nccc(-c3cnn4nc(N5CCOCC5)ccc34)n2)cc1 (stereo not shown) [GW767488] | 61 | 64 | 0 | 0 | 61 | 17 | 20 | 99.7 | 93.1 | 73
Cc1n[nH]c2ccc(-c3cc(OC[C@@H](N)Cc4ccccc4)cnc3-c3ccoc3)cc12.O=C(O)C(F)(F)F.O=C(O)C(F)(F)F [GSK507358] | 0 | 0 | 0 | 0 | 15 | 50 | 92.8 | 0 | 0 | 29
CNC(=O)c1ccccc1Sc1ccc2c(/C=C/c3ccccn3)n[nH]c2c1 | 14 | 76 | 18 | 14 | 41 | 6 | 0 | 76 | 0 | 0
C[C@H]1Oc2cc(cnc2N)-c2c(nn(C)c2C#N)CN(C)C(=O)c2ccc(F)cc21 | 91.8 | 15 |  | 3 | 2 | 0 | 0 | 2 | 0 | 0
CCN(CC)CCCCNc1ncc2cc(-c3c(Cl)cccc3Cl)c(NC(=O)NC(C)(C)C)nc2n1 | 0 | 14 | 99.7 | 100 | 86 | 0 | 4 | 0 | 5 | 0
Cc1cc(C(=O)Nc2ccc(Oc3ccc4nc(NC(=O)C5CC5)cn4n3)cc2)nn1-c1ccccc1 | 2 | 20 |  | 100 | 12 | 0 | 0 | 0 | 0 | 0
CC(C)Nc1cc(-c2ccc3c(N)n[nH]c3c2)nc(N)n1 [GSK2221681] | 20 | 51 | 0 | 0 | 28 | 0 | 0 | 99 | 0 | 50
CCn1c(-c2nonc2N)nc2c(C#CC(C)(C)O)nc(OCCN)cc21.Cl.Cl [GSK902056] | 0 | 40 |  | 5 | 0 | 0 | 0 | 0 | 0 | 25
Cl.Oc1cc(-c2nc(-c3ccccc3)[nH]c2-c2ccncc2)ccc1Cl [SB-386023] | 0 | 0 | 92.7 | 83 | 0 | 0 | 0 | 0 | 0 | 0
O=C(NCCCN1CCOC1=O)c1cnc(NCc2cc(Cl)ccc2Cl)nc1NC1CCCC1 | 1 | 18 | 0 | 11 | 37 | 0 | 0 | 0 | 0 | 0
C[C@@H](Oc1cc(-c2cnn(C3CCNCC3)c2)cnc1N)c1c(Cl)ccc(F)c1Cl | 79 | 22 | 59 | 44 | 94.6 | 0 | 22 | 0 | 0 | 12
Cc1ccc(-n2nc(C(C)(C)C)cc2NC(=O)Nc2ccc(OCCN3CCOCC3)c3ccccc23)cc1 [GW839464] | 0 | 34 |  |  | 7 | 40 | 4 | 0 | 11 | 0
Cl.Cl.NC[C@H](CC1CCCCC1)NC(=O)c1cc(Br)c(-c2ccnc3[nH]ccc23)s1 [GSK1581427] | 14 | 0 | 0 | 0 | 0 | 98.3 | 91.7 | 14 | 0 | 55
Cl.Cl.Nc1nc(-c2ccc3c(N)n[nH]c3c2)cc(N2CCCC(NC(=O)c3ccccc3)C2)n1 (stereo not shown) [GSK2286775] | 0 | 0 | 26 | 0 | 1 | 1 | 0 | 75 | 0 | 9
Cl.Cl.NC[C@H](Cc1ccc(C(F)(F)F)cc1)NC(=O)c1cc(Br)c(-c2ccnc3[nH]ccc23)s1 [GSK1487252] | 0 | 75 | 8 | 0 | 8 | 64 | 0 | 18 | 0 | 35
Nc1nc(Nc2ccccc2)cc(-c2ccc3c(N)n[nH]c3c2)n1 [GSK2225749] | 0 | 61 | 0 | 26 | 3 | 0 | 0 | 99.5 | 97.2 | 48
Cc1ccc2c(-c3ccncc3)c(-c3ccc(F)cc3)nn2c1.Cl [GW461484] | 0 | 0 | 76 | 80 | 29 | 77 | 11 | 0 | 0 | 0
CCN(CC)CCOc1ccc(Nc2ncc3cc(-c4c(Cl)cccc4Cl)c(=O)n(C)c3n2)cc1 [SB-601273] | 41 | 0 | 100 | 100 | 96.4 | 95.4 | 24 | 43 | 21 | 0
COc1ccc(C[C@@H](CN)NC(=O)c2cc(Br)c(-c3ccnc4[nH]ccc34)s2)cc1.Cl.Cl [GSK1389063] | 38 | 86 | 2 | 26 | 10 | 99.4 | 28 | 44 | 0 | 97.6
CC(C)N1C(=O)Cc2cc(Nc3ncc(C(F)(F)F)c(NCc4cccc(S(C)(=O)=O)c4)n3)ccc21 | 0 | 34 |  | 0 | 0 | 0 | 0 | 74 | 82 | 2
C[C@@H]1CCN(C(=O)CC#N)C[C@@H]1N(C)c1ncnc2[nH]ccc12 | 14 | 99.1 | 0 | 0 | 0 | 0 | 24 | 11 | 5 | 0
Cc1cc2cn[nH]c2cc1-c1cccc2c(N)c(C(N)=O)nnc12 | 37 | 98.8 | 0 | 0 | 98.8 | 7 | 0 | 47 | 27 | 13
CN(C)CCOc1ccc(-c2cc(-c3c[nH]nc3-c3ccccn3)ccn2)cc1 [GW835314] | 1 | 1 | 0 | 0 | 8 | 0 | 0 | 18 | 9 | 1
O=C(NCCNc1ccnc(NCc2ccc(F)cc2)n1)c1cc2ccccc2s1 [GSK1379944] | 0 | 4 |  | 0 | 0 | 0 | 0 | 0 | 0 | 30
